Screens: PubChem BioAssay, National Center for Advancing Translational Sciences (NCATS)
HCV inhibitor = HCV inhibition; 3.4% of 340,000 active; Huh7.5.1 HCVcc-Cre infection, luciferase reporter, 44 h; AID 651820; Potency, µM (series often up to 41.8 µM), inactives show at the top dose activity change, negative = inhibition, most hits filed as inhibitors
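Infectious HCVcc-Cre (~0.5 moi) was added to cells just after compound, with cells seeded 4 h earlier at 1,000 per well. Luciferase activity after 44 h culture reported infection; substrate was incubated 15 min at room temperature before reading.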
Pf growth 96h = inhibits malaria parasite growth, 96 h. Potency, µM (series often up to 28.7 µM), inactives show at the highest dose activity change, negative = inhibition, actives largely listed as inhibitors. 6.9% of 320,000 active. P. falciparum luciferase reporter growth, 96 h
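Parasite growth measured via integrated firefly luciferase reporter in P. falciparum. Infected erythrocytes at 2% hematocrit, 0.05% parasitemia final were treated 96 hours at 37 C under 5% CO2, and luminescence was read.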
Pf growth 48h = inhibits P. falciparum growth in the first generation, 48 h; P. falciparum luciferase growth in erythrocytes, 48 h; Potency, µM (top dose mostly 28.7 µM), for inactives: top-dose activity change, negative = inhibition, hits mostly inhibitors; 5.9% of 310,000 active; AID 504832
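Luciferase-expressing parasites in RBCs, 2% Hct / 0.1% parasitemia final; RPMI 1640 + 0.5% Albumax; 37 C, 5% CO2, one generation; luminescence read-out, lower signal = inhibition.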
AMA1-RON2 inh = disrupts binding of P. falciparum AMA1 to RON2 | AlphaScreen AMA1-biotinylated RON2 peptide binding | AID 720542 | 0.2% of 360,000 active | Potency, µM (titrated, usually from 58.2 µM), for the others: at the top dose activity change, negative = inhibition, actives largely listed as inhibitors;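 also: 0% = vehicle wells and -100% = peptide control; nearly all actives have a fitted effect of over 45% in size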
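AMA1 (3D7) with his tag at 25 nM final met compounds first, then biotinylated RON2 peptide at 25 nM; detection used donor plus acceptor beads, 10 µg/mL apiece, read by AlphaScreen after 30 min at room temperature.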
Starred values were filed as active, the others as inactive; ? = inconclusive; / = no result given; [ ] = remark or other dose. Shown are actives, neighbours in structure and some others; about 11% of the full set was active somewhere. Calls follow the shape of the dose curve; as a rule, active = well fitted curve in the direction sought with a large enough effect; inconclusive = small, poorly fitted or top-dose-only effect, or another doubt; inactive = no such curve, though single readings can be large; an effect the other way counts as inactive or inconclusive. Unless noted, % is scaled to controls: 0 for no effect and ±100 for the full control effect; potency is read from the fitted curve at half-maximal effect.

SMILES | HCV inhibitor | Pf growth 96h | Pf growth 48h | AMA1-RON2 inh
COc1ccc(CCN(C)Cc2ccc(OCc3ccccc3)c(OC)c2)cc1OC | -12% | ? | ? | ?
COc1ccccc1N(Cc1ccccc1)S(=O)(=O)c1cccc(C(=O)N2CCCCC2)c1 | -1% | / | / | 4%
Cc1cc(F)ccc1-c1cc(C(=O)Nc2ccccc2)[nH]n1 | / | / | / | 5%
Cc1ccc2occ(/C=N/NC(=O)c3ccncc3)c(=O)c2c1 | 5% | 3.7µM* | 10% | 126%
Cn1c(=O)n(CC(=O)OCc2ccccc2)c(=O)c2c1nc1n2CCCN1C1CCCCC1 | 4% | / | / | 0%
Cc1cc(C(=O)N(NC(=O)C(C)C)c2ccccc2)cs1 | -14% | 8.3µM* | -12% | 2%
O=C(/C=C/c1ccc(O)cc1)c1ccc(NC2=C(N3CCCCC3)C(=O)c3ccccc3C2=O)cc1 | 10µM* | 0.17µM* | 0.52µM* | -10%
COc1ccc(CN2CCN(c3ncnc4scc(-c5ccc(F)cc5)c34)CC2)cc1 | ? | 9.3µM* | ? | -6%
COc1cc(C(=O)NC(=S)NNC(=O)c2cnccn2)cc(OC)c1OC | ? | ? | 12µM* | -48%
O=C(NCc1ccco1)C(=O)NCC1OCCCN1S(=O)(=O)c1ccccc1 (stereo not given) | 31% | -16% | -5% | 16%
Oc1ccccc1/C=N/Nc1cc(N2CCCC2)nc(N2CCCC2)n1 | ? | 173% | 2.1µM* | -9%
COC(=O)C1CCN(C(=O)C2CCCCC2)CC1 | 5µM* | ? | -5% | 1%
O=[N+]([O-])c1cccc(-c2nc(-c3ccccc3)c(-c3cccs3)[nH]2)c1 | -12% | ? | ? | -2%
CCCNC(=S)N1CC2(C)CN(C(=O)C(=O)OCC)CC(C)(C1)C2=O | 3% | 4% | 33% | 0%
Cc1nc2ccccc2n1CCC(=O)Nc1cccc(F)c1 | -20% | ? | ? | 13%
CN1CCN(c2ccc(C(=O)c3ccc(Br)cc3)cc2[N+](=O)[O-])CC1 | 10µM* | -2%[5.75 µM] | -16% | ?
CCn1c(SCC(=O)Nc2ccc(C)cc2)nnc1-c1ccccn1 | -9% | -1% | -2% | -26%
COc1cc(C#Cc2c(-c3cncn3C)n(C)c3ccc(-c4ccc5[nH]ccc5c4)cc23)cc(OC)c1 | ? | 0.83µM* | 1.5µM* | 26%
CC1(C)C=C2C(=NN(c3ccccc3)C(N)=C2C#N)CO1 | 14% | ? | -4% | 64%
Cc1c(N/N=C(\C#N)C(=O)c2ccccc2)c(=O)n(-c2ccccc2)n1C | 10µM* | ? | 1.7µM* | -10%
COc1ccc2oc(=N)c(C(=O)Nc3ccc(C)cc3)cc2c1 | -9% | ? | 120% | 9%
Cc1ccccc1C(=O)OCC(=O)NCc1ccco1 | -3% | / | / | -14%
COc1ccc(C(=O)Nc2ccc(NC(=O)c3cc(OC)c(OC)c(OC)c3)cn2)cc1 | -21% | 32% | 2.1µM* | -16%
Cc1ccc2c(c1)c1c(n2C)-c2[nH]ncc2CC1 | 10µM* | 44% | 94% | 3%
COC(=O)c1[nH]c2ccccc2c1NC(=O)c1ccccc1F | 13µM* | 17% | 9% | -7%
SMILES | HCV inhibitor | Pf growth 96h | Pf growth 48h | AMA1-RON2 inh
COc1ccccc1N(C)S(=O)(=O)c1ccc(Cl)c(C(=O)Nc2cccc(C)n2)c1 | ? | 2.3µM* | 2.1µM* | -10%
O=C(NCC1CC1)C1(C(F)(F)F)C/C(=C\Cc2ccccc2)CCCO1 (stereo not given) | -11% | / | / | 7%
COc1ccc(CN2CCN(C(=O)CCC(=O)Nc3nnc(C4CCCCC4)s3)CC2)cc1F | ? | 12µM* | -27% | 1%
Cn1c(=O)c2c(nc(N/N=C/c3ccncc3)n2Cc2ccccc2)n(C)c1=O | -10% | ? | ? | 32%
CCc1ccccc1NC(=O)CN(C)Cc1nc(N)nc(Nc2ccccc2C)n1 | 22% | -19% | ? | 32%
C=C1CCC2[C@](C)(CO[C@@H]3O[C@H](CO)[C@@H](O)[C@H](O)[C@H]3O)CCC[C@@]2(C)[C@@H]1CCC1=CCOC1=O (stereo not given in full) | 13% | 2% | ? | -4%
COc1ccccc1OCCNC(=O)CN(c1cccc(C)c1)S(=O)(=O)c1ccccc1 | -25% | -24% | 15µM* | -12%
NCC(O)(c1ccc(Cl)cc1)c1ccc(Cl)cc1 | ? | 4.7µM* | ? | 9%
CCS(=O)(=O)n1nc(-c2ccccc2)nc1SC | 2% | 60% | / | -4%
CC(C)N(C(=O)CCl)c1ccccc1 | 10µM* | / | / | 4%
CC1CCCCN1C(=O)c1cccc(NC2=C(Cl)C(=O)N(Cc3ccccc3)C2=O)c1 (stereo not given) | ? | ? | ? | -2%
COc1ccccc1OCC(=O)Nc1cc(Cl)ccc1Oc1ccccc1 | 35% | 31% | -76% | -12%
O=S(=O)(Nc1ccc(-c2nc3ccccc3o2)cc1)c1ccccc1 | -7% | 0% | / | 4%
CC(C)Nc1cc(C(C)(C)C)nc2c(-c3ccccc3)cnn12 | ? | 13µM* | ? | 32%
O=C(Nc1ccc(Cl)cc1)O/N=C(\c1ccccc1)c1ccccn1 | -7% | 39% | 15% | 10%
CCCCCC(=O)Nc1cccc(C2=NOC3(C2)C[C@@H](C(N)=O)N(C(=O)c2ccc(Cl)cc2)C3)c1 (stereo not given in full) | 5%[8.37 µM] | ? | ? | 5%
Cc1ccc(C(=O)NCCCNC(=O)COc2ccc(C)c(C)c2)cn1 | -2% | 9% | -17% | -22%
CC(C(=O)N(C)Cc1cccc(F)c1)N1CCN(S(=O)(=O)c2ccc3c(c2)OCCCO3)CC1 (stereo not given) | -16% | ? | ? | -11%
Cc1ccccc1CN1CCC(CNC(=O)C2CCCN(c3ncnc4c3nc3n4CCCCC3)C2)CC1 (stereo not given) | -19% | 6.6µM* | 12µM* | 4%
Oc1cc(NCc2ccc(F)cc2)cc2cccnc12 | / | 1.9µM* | 2.6µM* | /
Cc1ccc(S(=O)(=O)N2CCN(C(=O)c3ccc(-n4cncn4)c([N+](=O)[O-])c3)CC2)cc1C | -5% | 7.4µM* | ? | -6%
Cc1cc(=O)n2[nH]c(-c3ccccc3Cl)cc2n1 | ? | 7.4µM* | -6% | -1%
O=C(CN1C(=O)NC2(CCc3ccccc32)C1=O)c1ccc(F)cc1 (stereo not given) | 8% | -16% | 10% | -16%
CCC(=O)NC(c1cccc([N+](=O)[O-])c1)c1c(OC(C)=O)ccc2ccccc12 (stereo not given) | -14% | 23% | 13µM* | -5%
COc1ccccc1N1CCN(C2CCCN(C(=O)c3cc(C4CC4)on3)C2)CC1 (stereo not given) | -16% | 21% | -4% | -9%
OCCCN1CCN(CCCOc2ccccc2-c2ccccc2)CC1 | -24% | 10µM* | ? | -23%
CCc1ccc(CN(C)C(=O)c2cc(COc3cccc4cnccc34)on2)cc1 | 7.9µM* | 31% | ? | -6%
Cc1ccc(NC(=S)NCCc2ccccc2)c(C)c1 | ? | 5% | ? | 0%
COc1ccc(NC(=O)CC2C(=O)N(c3cccc(OC)c3)C(=O)N2C(C)C)cc1 (stereo not given) | -1% | 18% | -17% | -1%
Cc1cc(-c2ccc(C)c(S(=O)(=O)NCC3CCN(Cc4cccc(F)c4)CC3)c2)on1 | ? | ? | 9.3µM* | -4%
